The values below come from ChEMBL document CHEMBL3988442, “University of Dundee, Small-Polar-MMV Screening Library” (2021).

What all share (parameters): scale not given: direction of the effect not stated beside the values
The target in assay [1] is Protein translocase subunit SecA (Escherichia coli (strain K12)) (UniProt P10408). Nature of the assay: Assay to Identify E. coli SecA ATPase Inhibitors. It counts as functional. To be noted: 30 µM.
For assay [2], the target named is T1, Ubiquitin-activating enzyme e1, putative (Leishmania donovani (strain BPK282A1)) (UniProt E9BSI1).
T1 sequence (whole entry): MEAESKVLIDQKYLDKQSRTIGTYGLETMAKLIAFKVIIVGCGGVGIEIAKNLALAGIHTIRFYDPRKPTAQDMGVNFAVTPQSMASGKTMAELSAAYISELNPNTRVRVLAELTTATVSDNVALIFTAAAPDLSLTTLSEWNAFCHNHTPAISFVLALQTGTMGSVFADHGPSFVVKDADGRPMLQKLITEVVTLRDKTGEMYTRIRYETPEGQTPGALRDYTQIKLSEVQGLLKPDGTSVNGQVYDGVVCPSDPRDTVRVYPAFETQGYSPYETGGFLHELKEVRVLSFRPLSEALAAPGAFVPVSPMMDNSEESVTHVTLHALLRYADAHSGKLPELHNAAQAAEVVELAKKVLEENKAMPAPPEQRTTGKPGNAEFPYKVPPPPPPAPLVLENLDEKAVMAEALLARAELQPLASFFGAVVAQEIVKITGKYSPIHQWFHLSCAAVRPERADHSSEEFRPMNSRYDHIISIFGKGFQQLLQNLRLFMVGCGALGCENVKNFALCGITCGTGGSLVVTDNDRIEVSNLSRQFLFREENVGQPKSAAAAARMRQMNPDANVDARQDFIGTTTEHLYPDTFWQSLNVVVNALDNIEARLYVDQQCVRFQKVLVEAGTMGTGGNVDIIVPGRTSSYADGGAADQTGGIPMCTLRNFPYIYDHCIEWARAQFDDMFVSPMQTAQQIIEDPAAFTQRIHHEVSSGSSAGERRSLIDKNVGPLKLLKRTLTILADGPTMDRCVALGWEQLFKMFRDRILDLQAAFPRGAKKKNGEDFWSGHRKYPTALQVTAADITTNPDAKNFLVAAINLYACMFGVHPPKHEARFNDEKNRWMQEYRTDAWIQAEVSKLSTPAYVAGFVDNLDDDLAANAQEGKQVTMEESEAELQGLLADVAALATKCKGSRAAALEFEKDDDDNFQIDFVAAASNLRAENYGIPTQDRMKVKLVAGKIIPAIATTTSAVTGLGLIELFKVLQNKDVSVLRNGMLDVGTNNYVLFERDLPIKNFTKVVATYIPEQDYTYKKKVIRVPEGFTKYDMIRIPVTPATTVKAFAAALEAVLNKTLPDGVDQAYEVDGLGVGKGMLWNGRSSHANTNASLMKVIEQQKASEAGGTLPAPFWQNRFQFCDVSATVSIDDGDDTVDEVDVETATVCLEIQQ
Nature of the assay: Leishmania donovani Ubiquitin Activating Enzyme (LdE1). As to conditions: 30 µM. It counts as functional.

The target in assay [3] is AMP-activated protein kinase, AMPK (Homo sapiens) (UniProt P54646+O43741+P54619+Q9UGJ0+Q9Y478+Q13131+Q9UGI9). Nature of the assay: AMP-dependent Kinase enzyme assay. An in vitro enzyme assay that detects ADP turnover that is directly proportional to AMPK activity. This uses naive AMPK that is activated during the assay with MK-8722. The format is functional. To be noted: 30 µM.

In assay [4] the target is Sialic acid-binding Ig-like lectin 9 (Homo sapiens) (UniProt Q9Y336). Nature of the assay: Hs-Siglec9 ALPHAscreen SOP 20170721. To be noted: 10 µM. In general terms: Alpha assays give light when donor and acceptor beads are brought close together.
Chain of Sialic acid-binding Ig-like lectin 9 (Homo sapiens) (Q9Y336 whole entry): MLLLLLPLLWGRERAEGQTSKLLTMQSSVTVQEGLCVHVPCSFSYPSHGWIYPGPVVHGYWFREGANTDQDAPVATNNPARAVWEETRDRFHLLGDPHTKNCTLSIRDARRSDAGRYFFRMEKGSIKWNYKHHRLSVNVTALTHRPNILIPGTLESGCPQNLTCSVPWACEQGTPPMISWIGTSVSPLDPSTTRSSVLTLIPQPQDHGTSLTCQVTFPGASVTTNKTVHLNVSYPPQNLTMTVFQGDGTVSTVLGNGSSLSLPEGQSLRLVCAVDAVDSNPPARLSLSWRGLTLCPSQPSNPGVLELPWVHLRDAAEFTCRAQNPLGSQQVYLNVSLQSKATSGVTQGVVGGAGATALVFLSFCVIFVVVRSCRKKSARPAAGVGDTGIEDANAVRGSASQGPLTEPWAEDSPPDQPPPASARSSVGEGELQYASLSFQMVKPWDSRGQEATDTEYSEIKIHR
Assay [5] has as its system Trypanosoma cruzi. Nature of the assay: Trypanosoma cruzi phosphomannomutase and mannose-1-phosphate guanylyltransferase assay. The format is functional. To be noted: 10 µM.
Assay [6] concerns the target T2, Arginase-2, mitochondrial (Homo sapiens) (UniProt P78540).
T2 sequence (whole entry): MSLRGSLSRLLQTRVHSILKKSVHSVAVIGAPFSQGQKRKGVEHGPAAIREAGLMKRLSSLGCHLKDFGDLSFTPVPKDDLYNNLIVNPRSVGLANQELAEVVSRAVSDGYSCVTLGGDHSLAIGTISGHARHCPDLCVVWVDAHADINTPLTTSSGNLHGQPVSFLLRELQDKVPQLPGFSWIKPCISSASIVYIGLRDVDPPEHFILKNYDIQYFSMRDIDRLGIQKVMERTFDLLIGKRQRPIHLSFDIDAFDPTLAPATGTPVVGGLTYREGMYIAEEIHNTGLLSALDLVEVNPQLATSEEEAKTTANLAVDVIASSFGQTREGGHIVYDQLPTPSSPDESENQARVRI
Nature of the assay: in vitro enzyme assay to detect the production of urea directly proportional to the activity of Arginase II. Also: in the data most compounds retested in dose-response had high values. As to conditions: 33.3 µM. It counts as functional.

Assay [7] has as its target T3, Proteasome subunit beta (Trypanosoma cruzi) (UniProt O96673).
T3 sequence (whole entry): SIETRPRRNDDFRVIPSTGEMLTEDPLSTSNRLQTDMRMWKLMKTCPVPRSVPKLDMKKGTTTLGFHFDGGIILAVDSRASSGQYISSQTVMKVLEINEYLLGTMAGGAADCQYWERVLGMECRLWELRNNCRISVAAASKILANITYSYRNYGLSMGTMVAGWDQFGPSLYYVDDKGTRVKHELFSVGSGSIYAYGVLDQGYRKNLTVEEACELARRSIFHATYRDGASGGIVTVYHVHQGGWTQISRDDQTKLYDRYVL
The assay is described as follows: Trypanosoma cruzi proteasome chymotrypsin-like activity (TcProtChymo) assay. Also: in the data most compounds retested in dose-response had high values. The format is functional. As to conditions: 9.37 µM.

Assay [8] is filed under the species Homo sapiens. The assay is described as follows: To identify inhibition of the IFN signalling (Jak-Stat) pathway via expression of an eGFP reporter gene under the control of an IFN-stimulated response element (ISRE) containing MxA promoter. As to conditions: 30 µM. The format is functional. On the technique in general: A reporter such as luciferase makes a cellular process visible.

The target in assay [9] is T4, Tyrosyl-tRNA synthetase, putative (Trypanosoma cruzi (strain CL Brener)) (UniProt Q4DSP6).
T4 sequence (whole entry): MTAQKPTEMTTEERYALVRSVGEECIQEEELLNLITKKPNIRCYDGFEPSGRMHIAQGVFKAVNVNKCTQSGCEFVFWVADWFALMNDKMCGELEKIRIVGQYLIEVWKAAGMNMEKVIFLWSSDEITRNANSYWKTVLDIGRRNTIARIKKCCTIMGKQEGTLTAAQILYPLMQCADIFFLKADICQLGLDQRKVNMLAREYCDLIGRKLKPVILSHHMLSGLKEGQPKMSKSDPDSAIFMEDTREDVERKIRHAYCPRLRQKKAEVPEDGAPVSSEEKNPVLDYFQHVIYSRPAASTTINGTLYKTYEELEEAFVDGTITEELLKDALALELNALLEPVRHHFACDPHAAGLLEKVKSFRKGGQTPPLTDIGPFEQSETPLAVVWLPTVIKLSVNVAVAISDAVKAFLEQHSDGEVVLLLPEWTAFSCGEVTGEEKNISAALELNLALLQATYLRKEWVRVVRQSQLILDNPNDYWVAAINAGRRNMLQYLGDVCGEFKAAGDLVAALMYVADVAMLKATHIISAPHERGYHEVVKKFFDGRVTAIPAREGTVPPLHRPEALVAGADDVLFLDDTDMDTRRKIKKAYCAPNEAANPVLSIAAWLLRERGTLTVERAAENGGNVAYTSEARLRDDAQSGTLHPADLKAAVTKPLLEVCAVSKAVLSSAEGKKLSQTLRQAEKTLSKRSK
The assay is described as follows: Trypanosoma cruzi tyrosyl tRNA synthetase (TcYRS) _High Tyrosine SOP. Also: in the data most compounds retested in dose-response had high values. As to conditions: 30 µM. It counts as functional.

In assay [10] the target is T4, Tyrosyl-tRNA synthetase, putative (Trypanosoma cruzi (strain CL Brener)). The assay is described as follows: Trypanosoma cruzi tyrosyl tRNA synthetase (TcYRS) SOP. It counts as functional. To be noted: 30 µM.
In assay [11] the target is Chromo domain-containing protein 1 (Saccharomyces cerevisiae (strain ATCC 204508 / S288c) (Baker's yeast)) (UniProt P32657). The assay is described as follows: ScCHD-1 Enzyme Inhibition Assay. Also: in the data most compounds retested in dose-response had high values. As to conditions: 30 µM. The format is functional.
Chain of Chromo domain-containing protein 1 (Saccharomyces cerevisiae (strain ATCC 204508 / S288c) (Baker's yeast)) (P32657 whole entry, the tested form may be a part): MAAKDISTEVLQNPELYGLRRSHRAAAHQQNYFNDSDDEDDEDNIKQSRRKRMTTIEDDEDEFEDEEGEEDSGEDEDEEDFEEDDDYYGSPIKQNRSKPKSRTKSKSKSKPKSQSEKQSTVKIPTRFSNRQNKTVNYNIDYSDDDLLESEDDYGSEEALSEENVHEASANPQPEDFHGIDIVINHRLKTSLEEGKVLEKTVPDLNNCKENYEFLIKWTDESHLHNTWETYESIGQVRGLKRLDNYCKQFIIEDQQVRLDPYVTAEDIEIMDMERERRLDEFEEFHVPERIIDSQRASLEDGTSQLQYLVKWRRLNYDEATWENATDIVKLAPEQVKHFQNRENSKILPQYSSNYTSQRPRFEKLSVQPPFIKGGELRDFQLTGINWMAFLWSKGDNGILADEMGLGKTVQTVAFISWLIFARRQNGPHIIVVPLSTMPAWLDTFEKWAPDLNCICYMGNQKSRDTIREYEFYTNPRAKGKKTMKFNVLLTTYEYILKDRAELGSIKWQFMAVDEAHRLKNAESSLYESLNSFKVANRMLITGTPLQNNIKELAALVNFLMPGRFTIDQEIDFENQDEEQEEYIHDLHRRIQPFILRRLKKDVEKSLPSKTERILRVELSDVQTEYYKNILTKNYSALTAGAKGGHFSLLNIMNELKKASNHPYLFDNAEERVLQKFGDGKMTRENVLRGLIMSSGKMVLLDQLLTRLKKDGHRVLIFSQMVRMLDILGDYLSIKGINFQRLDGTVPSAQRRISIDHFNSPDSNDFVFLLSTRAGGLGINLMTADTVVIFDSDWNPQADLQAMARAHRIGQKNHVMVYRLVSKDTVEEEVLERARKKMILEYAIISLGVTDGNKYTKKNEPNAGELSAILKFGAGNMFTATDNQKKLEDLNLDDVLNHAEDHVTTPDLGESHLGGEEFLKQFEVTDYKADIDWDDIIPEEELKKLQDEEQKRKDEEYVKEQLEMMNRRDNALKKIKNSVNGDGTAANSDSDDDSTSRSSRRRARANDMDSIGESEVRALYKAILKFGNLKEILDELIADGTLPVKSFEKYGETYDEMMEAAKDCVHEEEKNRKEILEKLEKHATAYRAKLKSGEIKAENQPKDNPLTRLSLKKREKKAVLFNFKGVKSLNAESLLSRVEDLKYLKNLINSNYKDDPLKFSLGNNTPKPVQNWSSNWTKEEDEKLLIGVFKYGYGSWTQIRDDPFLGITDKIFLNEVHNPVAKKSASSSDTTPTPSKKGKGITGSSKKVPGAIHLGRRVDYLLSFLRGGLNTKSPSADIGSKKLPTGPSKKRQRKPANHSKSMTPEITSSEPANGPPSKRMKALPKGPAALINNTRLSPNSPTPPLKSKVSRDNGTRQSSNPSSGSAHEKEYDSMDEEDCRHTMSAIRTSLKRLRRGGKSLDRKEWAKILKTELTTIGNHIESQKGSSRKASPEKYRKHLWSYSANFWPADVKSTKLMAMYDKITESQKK

For some assays here: Measured potencies and affinities stand elsewhere.

Chain of Protein translocase subunit SecA (Escherichia coli (strain K12)) (P10408 whole entry): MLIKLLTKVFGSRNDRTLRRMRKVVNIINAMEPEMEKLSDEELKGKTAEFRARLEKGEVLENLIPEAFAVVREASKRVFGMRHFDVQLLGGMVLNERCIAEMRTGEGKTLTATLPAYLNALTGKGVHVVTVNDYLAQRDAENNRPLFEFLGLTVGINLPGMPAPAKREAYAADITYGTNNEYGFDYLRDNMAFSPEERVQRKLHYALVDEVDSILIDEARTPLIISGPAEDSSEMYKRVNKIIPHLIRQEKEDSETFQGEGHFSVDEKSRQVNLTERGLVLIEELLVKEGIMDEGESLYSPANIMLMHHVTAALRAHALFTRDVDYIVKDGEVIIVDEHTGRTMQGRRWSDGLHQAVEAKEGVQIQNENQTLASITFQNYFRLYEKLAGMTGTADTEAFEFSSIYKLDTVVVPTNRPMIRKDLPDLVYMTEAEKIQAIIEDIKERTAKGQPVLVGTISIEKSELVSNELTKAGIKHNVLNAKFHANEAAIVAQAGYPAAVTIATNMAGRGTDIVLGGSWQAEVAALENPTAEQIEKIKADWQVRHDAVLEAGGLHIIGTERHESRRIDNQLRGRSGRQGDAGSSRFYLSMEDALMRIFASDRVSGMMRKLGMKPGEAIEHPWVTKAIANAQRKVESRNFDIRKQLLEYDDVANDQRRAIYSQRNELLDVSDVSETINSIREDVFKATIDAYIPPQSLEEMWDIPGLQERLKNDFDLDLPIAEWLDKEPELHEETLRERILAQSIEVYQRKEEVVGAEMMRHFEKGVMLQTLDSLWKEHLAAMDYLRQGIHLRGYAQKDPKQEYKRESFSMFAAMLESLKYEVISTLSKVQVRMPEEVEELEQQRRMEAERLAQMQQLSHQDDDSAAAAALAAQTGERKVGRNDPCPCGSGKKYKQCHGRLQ

With `CCn1cnnc1CNC(=O)NC(C)c1cccs1` (stereo not given), the Percent Effect in assay [1] is -1.87%; in assay [2], 23.4%; in [3] it was -0.473%; in assay [4], 11.3%; in assay [5], 1.5%; in assay [6], -5.69%. Further, the Percent Effect in assay [7] was 3.38%; in [8] it was 10.1%; in [9], 4.85%; in assay [10] it was 21.9%; in [11], -8.5%.

As to `Cc1nc(C)n(CC2CN(Cc3cccc(C(N)=O)c3)CCO2)n1` (stereo not given), the Percent Effect in [1] was -1.88%; in assay [2] it was -5.41%; in [3], 5.74%; in assay [4], -4.05%; in assay [5], -4.69%; in [6] it was 0%. The Percent Effect was 9.72% in [7]; -7.92% in [8]; 5.94% in [9]; 6.1% in assay [10]; 7.72% in assay [11].

In the case of `COc1cccc(CN2C[C@@H]3COC[C@]3(COCc3ccncc3)C2)c1`, the Percent Effect in [1] was -5.26%; in assay [2], 8.11%; in assay [3], 5.1%; in assay [4], -1.02%; in assay [5], 6.94%; in assay [6], -4.14%. Also, the Percent Effect in [7] was 14.6%; in assay [8], 5.58%; in assay [9], 2.16%; in [10], 10.3%; in [11], -0.65%.

As for `Cn1cccc1C(=O)N1CCc2ncnc(C3CC3)c2CC1`, the Percent Effect in [1] is -4.53%; in assay [2] it was 13.3%; in assay [3], 9.69%; in assay [4], -5.45%; in assay [5], -5.12%; in assay [6], -0.699%. The Percent Effect in assay [7] was 21.1%; in assay [8], 22.4%; in [9] it was 0%; in [10], 6.41%; in assay [11] it was -1.35%.

Turning to `CC(C)CCNC(=O)c1sccc1N(C)S(=O)(=O)c1ccccc1`, the Percent Effect is -0.473% in assay [1]; 23.7% in [2]; -3.53% in [3]; -18.2% in assay [4]; -0.0974% in assay [5]; -3.55% in assay [6]. Also, the Percent Effect in assay [7] was 10.3%; in assay [8] it was 23.3%; in [9], -3.19%; in assay [10], 5.2%; in [11], -3.5%.

With `Cn1cc(CN2CC3(CCN(C(=O)c4cscn4)C3)C2)cn1`, the Percent Effect in [1] was -1.74%; in assay [2], 19.2%; in assay [3], -7.29%; in assay [4] it was 10.7%; in assay [5] it was 3.77%; in assay [6], -3.19%. Further, the Percent Effect in assay [7] was 9.85%; in assay [8], 4.08%; in assay [9], 10.4%; in assay [10], 16.1%; in assay [11], -10.8%.

Consider `O=C(NCCCN1CCOCC1)c1cc(-c2ccco2)[nH]n1`, for which the Percent Effect in assay [1] is -3.38%; in [2], 8.22%; in [3] it was -11%; in [4] it was 10.3%; in [5] it was -0.794%; in assay [6], 2.4%. Also, the Percent Effect in assay [7] was 11.2%; in [8], 0.231%; in assay [9], 11.5%; in assay [10], 28.4%; in assay [11], -2.57%.

As for `Cc1cnn(CC2CCCN2C(=O)c2ccc3cc[nH]c3c2)c1` (stereo not given), the Percent Effect was -1.42% in assay [1]; 1.27% in assay [2]; 3.59% in assay [3]; 1.53% in assay [4]; -1.33% in assay [5]; 1.5% in assay [6]. In addition, the Percent Effect in assay [7] was 2.4%; in assay [8], 13.8%; in [9], 0%; in assay [10] it was 5.06%; in [11], -8.72%.

Turning to `COc1ccc(NC(=O)NC(C)c2nc[nH]n2)cc1` (stereo not given), the Percent Effect in assay [1] is -1.78%; in assay [2], 8.11%; in assay [3], -0.122%; in assay [4] it was 9.35%; in assay [5] it was 3.03%; in assay [6], 19.6%. Further, the Percent Effect in [7] was 17.9%; in [8], -13.4%; in [9], 0%; in assay [10] it was 11.1%; in assay [11], -3.04%.

As to `Cc1cccc(NC(=O)CNC(=O)Cn2ncc(Cl)c(Cl)c2=O)c1C`, the Percent Effect in assay [1] is -1.81%; in assay [2], 0%; in [3], 26%; in assay [4], 2.69%; in assay [5], -8.4%; in [6], 0%. In addition, the Percent Effect in assay [7] is 16.6%; in [8], 23.8%; in [9] it was 11.9%; in assay [10], -1.22%; in [11], 7.2%.
